Data reported in PubChem BioAssay (NCATS).
Records with an inconclusive call do not appear. Where a call stands in place of a potency, no number is given. Active and inactive are the calls of the source. Calls follow the shape of the dose curve; as a rule, active = well fitted curve in the direction sought with a large enough effect; inconclusive = small, poorly fitted or top-dose-only effect, or another doubt; inactive = no such curve, though single readings can be large or run the other way.

Molecular target: Calcium and integrin-binding protein 1 (Homo sapiens) (UniProt Q99828)
Experiment: Validation qHTS for Identification of Calcium Integrin Binding protein 1 (CIB1) Competitor (AID 1508618)
Conditions: CIB1-GST / FITC-alphaIIb peptide fluorescence polarization; series mostly up to 114 µM
Excerpt: Assay Provider: Ulhas P. Naik, PhD
Sidney Kimmel Medical College
Thomas Jefferson University, Philadelphia, PA
Primary function of platelets is to maintain hemostasis. At the site of vascular injury, platelets adhere to adhesive proteins such as collagen and von Willebrand factor. Adherent platelets are activated and generate soluble platelet agonists such as thrombin, ADP and thromboxane A2. Following exposure of circulating platelets to these agonists, results in platelet shape change, granule secretion and activation of platelet integrin alphaIIb-beta3. Ligand binding to activated integrin alphaIIb-beta3 triggers outside-in signaling, leading to platelet aggregation, stabilization of platelet plug, and clot retraction. Upon atherosclerotic plaque rupture also causes platelet plug formation, which underlies a number of cardiovascular diseases such as myocardial infraction and stroke. A number of anti-platelet drugs such as aspirin, clopidogrel, prasugrel, vorapaxar, and eptifibatide are currently available to prevent the thrombotic complications. However, these anti-platelet agents have several limitations including inherent variability in individual responses, developing resistance, and serious bleeding side effects. For these reasons they are not suitable for long-term protection. Based on the experiences with current anti-platelet drugs, it appears that the most useful therapeutic approach is to intersect the secondary responses such as integrin outside-in signaling or recruitment of platelets by TxA2 and secreted ADP. Compounds, which can largely preserve the primary hemostatic function of platelets but inhibit secondary response will be most desired therapeutic agents for treatment of cardiovascular disease.
CIB1 is a calcium integrin binding protein, which specifically interact with the alphaIIb subunit of integrin alphaIIb-beta3. Binding of CIB1 to alphaIIb regulates the outside-in signaling in platelets, which is needed for thrombus stabilization and thrombus growth. […] Therefore, we propose that discovery of a small molecule that can prevent the association of CIB1 and alphaIIb-beta3 will be a potential anti-platelet agent that can block the thrombus formation without undue effect on hemostasis.
To develop fluorescence polarization (FP) assay using fluorescently labeled alphaIIb peptide and CIB1 protein. Using FP assay characterize the binding affinity, competitive inhibition, and acceptable Z factor (0.5 to1) in order to perform the HTS to identify small molecule compound that can prevent CIB1 binding to platelet integrin alphaIIbbeta3. This assay is screened against the NCATS LOPAC library to validate the amenability of the assay to qHTS.
[1] Naik MU, Nigam A, Manrai P, et al. CIB1 deficiency results in impaired thrombosis: the potential role of CIB1 in outside-in signaling through integrin alpha IIb beta 3. J Thromb Haemost. 2009;7(11):1906-1914. doi:10.1111/j.1538-7836.2009.03581.
SEQUENCE No. (1, 2, 3, etc.); […] (e.g., Cells, Incubation, Reagent, etc.); VALUE and DESCRIPTION.
1; Reagent; 3 uL; Protein or buffer (4/3x)
2; Compound; 46 nL; Control inhibitor / compound library
3; Time; 15 min; Room temperature incubation
4; Reagent; 1 uL; Fluorescent labeled peptide (4x)
5; Time; 1000 rpm; Centrifuge
6; Time; 15 min; Room temperature incubation
7; Detection; Ex 480/ Em 540; ViewLux Fluorescence Read
NOTES (numbers refer to sequence above)
1; Protein Mixture: C1B1-GST (final concentrations of 1 uM). Buffer composition: 5 mM HEPES pH 7.4, 125 mM NaCl, 5 mM CaCl2, 0.01% Tween20.
2; Control Inhibitor: unlabeled peptide (final concentration range 17.4 nM to 572 uM). Compound Library final concentration range 18.3 nM to 114 uM.
3; Room temperature incubation.
4; Fluorescent Labeled Peptide: FITC-aIIb (final concentration of 100 nM). Sequence of alphaIIb peptide: Acetyl-[…]-FITC (purity is 95.83%).
6; Room temperature incubation.
[…]

Calcium and integrin-binding protein 1 (Homo sapiens), sequence (Q99828 whole entry, looked up): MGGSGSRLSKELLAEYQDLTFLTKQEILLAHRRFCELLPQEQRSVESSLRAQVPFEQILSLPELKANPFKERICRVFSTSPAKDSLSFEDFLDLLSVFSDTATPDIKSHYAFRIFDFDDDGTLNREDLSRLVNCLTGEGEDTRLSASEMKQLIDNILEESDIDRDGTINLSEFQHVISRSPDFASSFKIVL

Compound | Potency
O=c1ccc2c(OCCCCc3ccccc3)c3ccoc3cc2o1 | inactive
CCN(CC)CCCCCCCCOC(=O)c1cc(OC)c(OC)c(OC)c1 | inactive
OC[C@H]1NC[C@@H](O)[C@@H]1O | inactive
CCCN(CCc1ccccc1)C1CCc2c(O)cccc2C1 (stereo not given) | inactive
Nc1ccc(N2C(=O)c3ccccc3C2=O)c(Cl)c1 | inactive
CCCCCCCCCCCCCCCCCCOC[C@H](COP(=O)([O-])OCC[N+](C)(C)C)OC | inactive
Nc1ccc(CCNc2ncnc3c2ncn3C2OC(CO)C(O)C2O)cc1 (stereo not given) | inactive
NC1(C(=O)O)CCCCC1 | inactive
CSC(N)=NCCC[C@H](N)C(=O)O | inactive
NCCNS(=O)(=O)c1cccc2c(Cl)cccc12 | inactive
COc1ccc(CCN(C)CCc2ccc(OC)c(OC)c2)cc1OC | inactive
CCCCCCC(=O)OC1CC(C)(C)NC(C)(C)C1 | inactive
CCCCCCCC/C=C\CCCCCCCC(=O)NCCc1ccc(O)c(O)c1 | inactive
NC(N)=NC(N)=Nc1cccc(Cl)c1 | inactive
CC(=O)NCCc1c[nH]c2ccc(O)cc12 | inactive
CC1=C(/C=C/C(C)=C/C=C/C(C)=C\C(=O)O)C(C)(C)CCC1 | inactive
CCCCCC[C@@H]([C@@H](C)O)n1cnc2c(N)ncnc21 | inactive
CN[C@H](CC(=O)O)C(=O)O | inactive
CC#CCOC(=O)c1c(C)nc2sc3c(c2c1N)CCC(O)C3 (stereo not given) | inactive
O=C(O)Cc1c[nH]c2ccc(O)cc12 | inactive

Compound | Potency
CCCCCCCCCC[Si](C)(C)CCC(=O)NC(Cc1ccc(C)cc1)c1ccccc1 (stereo not given) | inactive
O=c1cc(-c2ccccc2F)[nH]c2cc3c(cc12)OCO3 | inactive
O=C1Nc2ccc(I)cc2/C1=C/c1cc(Br)c(O)c(Br)c1 | inactive
CCn1c(=O)[nH]c2cc(Cl)c(Cl)cc21 | inactive
CC(C)(C)c1cc(/C=C(\C#N)C(N)=S)cc(C(C)(C)C)c1O | inactive
C[C@H](NC(=O)/C(C#N)=C/c1ccc(O)c(O)c1)c1ccccc1 | inactive
Nc1nc2[nH]c(=O)cnc2c(=O)[nH]1 | inactive
CC1CCN=C(N)S1 (stereo not given) | inactive
CCCCCCCCCCCCCCSCC(=O)O | inactive
Cc1cc2c(cc1Cl)N(C(=O)Nc1ccnc3ccccc13)CC2 | inactive
O=C(O)c1ccccc1Nc1ccccc1 | inactive
CN1CC(O)C(O)C(O)C1CO (stereo not given) | inactive
O=C(O)c1cccnc1C(=O)O | inactive
Nc1nc2ccc(Cl)cc2c2nc(-c3ccco3)nn12 | inactive
CC[C@H](NC(=O)c1c(C)c(-c2ccccc2)nc2ccccc12)c1ccccc1 | inactive
CN1Cc2sccc2C(c2ccc(O)c(O)c2)C1 (stereo not given) | inactive
CC(C)(CO)Cc1cc(C(C)(C)C)c(O)c(C(C)(C)C)c1 | inactive
O=C(O)C1=CCCN(CCON=C(c2ccccc2)c2ccccc2)C1 | inactive
Clc1nccc2c1ccc1ccccc12 | inactive
CC(N)(C(=O)O)c1ccc(C(=O)O)cc1 (stereo not given) | inactive
